This note sets out measurements from PubChem BioAssay (NCATS).

The nature of assay [1]: qHTS drug screen for cell cycle checkpoint inhibitors in PARPi-resistant BRCA-mutant ovarian cancer cell lines. (AID 1963452; calls by dose curve). The following applies: PEO1/OlaR viability, CellTiter-Glo luminescence, 96 h, stronger effect = lower value. An outline of the steps: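 PEO1, PEO4 and PEO1/OlaR ovarian cancer cells, 600 per well, exposed 96 h at 37C to a dilution series. Viability read by CellTiter-Glo luminescence, normalized to DMSO and empty wells; activity summarized as Z-AUC.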

Assay [2] can be described thus: qHTS profiling for inhibitors of Plasmodium falciparum proliferation (AID 504749). Note: nearly all actives have a fitted effect of over 60% in size. Note: potency is the fitted concentration of half-maximal effect. The following applies: P. falciparum in erythrocytes, SYBR Green DNA, 72 h; series mostly up to 28.7 µM. An outline of the steps: (§1)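 SYBR Green fluorescence (ex 485 nm, em 535 nm) reports parasite DNA after 72 h compound exposure of infected red cells at 0.3% parasitemia, 2.5% hematocrit; signal normalized to 0.29 uM artemisinin and vehicle wells.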
Background: qHTS replaces the single test concentration by a dilution series.

A further assay relates to 3D7. Described as above. The following applies: P. falciparum in erythrocytes, SYBR Green DNA, 72 h; series mostly up to 28.7 µM. An outline of the steps:
as §1

A further assay deals with AA1029. Described as above. The following applies: P. falciparum in erythrocytes, SYBR Green DNA, 72 h; series mostly up to 28.7 µM. An outline of the steps: as §1
The test system of a further assay is AS120. The assay is described as above. As to conditions: P. falciparum in erythrocytes, SYBR Green DNA, 72 h; series mostly up to 28.7 µM. An outline of the steps:
as §1

Another assay deals with ATS189. The description is as above. As to conditions: P. falciparum in erythrocytes, SYBR Green DNA, 72 h; series mostly up to 28.7 µM. An outline of the steps: as §1
The next assay deals with ATS95. The description is as above. As to conditions: P. falciparum in erythrocytes, SYBR Green DNA, 72 h; series mostly up to 28.7 µM. An outline of the steps:
as §1

The subject of another assay is C2A. Described as above. The following applies: P. falciparum in erythrocytes, SYBR Green DNA, 72 h; series mostly up to 28.7 µM. An outline of the steps: as §1
The subject of another assay is CP185. Described as above. As to conditions: P. falciparum in erythrocytes, SYBR Green DNA, 72 h; series mostly up to 28.7 µM. An outline of the steps: as §1
The next assay has as its system CP191. The assay is described as above. The following applies: P. falciparum in erythrocytes, SYBR Green DNA, 72 h; series mostly up to 28.7 µM. An outline of the steps: as §1
For a further assay, the system named is CP192. The description is as above. The following applies: P. falciparum in erythrocytes, SYBR Green DNA, 72 h; series mostly up to 28.7 µM. An outline of the steps:
as §1

The next assay concerns CP194. Described as above. As to conditions: P. falciparum in erythrocytes, SYBR Green DNA, 72 h; series mostly up to 28.7 µM. An outline of the steps: as §1
The next assay concerns CP201. The assay is described as above. The following applies: P. falciparum in erythrocytes, SYBR Green DNA, 72 h; series mostly up to 28.7 µM. An outline of the steps: as §1
The next assay concerns CP203. Described as above. As to conditions: P. falciparum in erythrocytes, SYBR Green DNA, 72 h; series mostly up to 28.7 µM. An outline of the steps: as §1
In another assay the test system is CP211. The assay is described as above. As to conditions: P. falciparum in erythrocytes, SYBR Green DNA, 72 h; series mostly up to 28.7 µM. An outline of the steps: as §1
The next assay deals with CP215. Described as above. As to conditions: P. falciparum in erythrocytes, SYBR Green DNA, 72 h; series mostly up to 28.7 µM. An outline of the steps: as §1
The target of assay [3] is Nuclear receptor subfamily 1 group I member 2 (Homo sapiens) (UniProt O75469). Kind of assay: Dual reporter qHTS for antagonist of Pregnane X Receptor (hPXR) against the NCATS DSHEA and TCM libraries: Luminescence Readout (AID 1920060).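 Note: HepG2 cells carrying hPXR luciferase reporter stimulated with rifampicin at 2 µM; 0% is about no effect.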 The following applies: hPXR dual reporter cells, luciferase luminescence, antagonist mode; series mostly up to 40 µM. An outline of the steps:
(§2)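 In antagonist mode, 2 uM rifampicin was added to hPXR-Luc HepG2 cells alongside test substances, incubated 24 h at 37 C; luminescence gave reporter activity, and CellTiter-Fluor fluorescence (405/540 nm) gave viability.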

Assay [4] in a line: Dual reporter qHTS for antagonist of Pregnane X Receptor (hPXR) against the NCATS DSHEA and TCM libraries: Fluorescence Readout (AID 1920061). Note: 0% is about no effect. As to conditions: PXR dual reporter cells, antagonist mode; series mostly up to 40 µM. An outline of the steps: as §2
Another assay concerns 7G8. Kind of assay: qHTS profiling for inhibitors of Plasmodium falciparum proliferation (AID 504749). Note: nearly all actives have a fitted effect of over 60% in size. Note: potency is the fitted concentration of half-maximal effect. As to conditions: P. falciparum in erythrocytes, SYBR Green DNA, 72 h; series mostly up to 28.7 µM. An outline of the steps: as §1
Assay [5] deals with Nuclear receptor subfamily 1 group I member 2 (Homo sapiens) (UniProt O75469). The experiment in a line: Dual reporter qHTS for agonist of Pregnane X Receptor (hPXR) against the NCATS DSHEA and TCM libraries: Luminescence readout (AID 1920059). Note: 0% is about no effect. As to conditions: hPXR dual reporter cells, luciferase luminescence agonist; series mostly up to 40 µM. An outline of the steps: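 hPXR-Luc HepG2 cells, 2000/well in 5% charcoal-stripped FBS medium, attached 5 h, then exposed 24 h at 37C to compounds. Viability by CellTiter-Fluor, then luciferase luminescence with ONE-Glo.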

Setting [6] is: measured here: PEO1 parental Z-AUC.

Results filed as inconclusive are left out. The source made the active and inactive calls. Unless noted, calls come from the whole dose curve; as a rule, active = well fitted curve in the direction sought with a large enough effect; inconclusive = small, poorly fitted or top-dose-only effect, or another doubt; inactive = no such curve, though single readings can be large; an effect the other way counts as inactive or inconclusive.

Chain of Nuclear receptor subfamily 1 group I member 2 (Homo sapiens) (O75469 whole entry, looked up): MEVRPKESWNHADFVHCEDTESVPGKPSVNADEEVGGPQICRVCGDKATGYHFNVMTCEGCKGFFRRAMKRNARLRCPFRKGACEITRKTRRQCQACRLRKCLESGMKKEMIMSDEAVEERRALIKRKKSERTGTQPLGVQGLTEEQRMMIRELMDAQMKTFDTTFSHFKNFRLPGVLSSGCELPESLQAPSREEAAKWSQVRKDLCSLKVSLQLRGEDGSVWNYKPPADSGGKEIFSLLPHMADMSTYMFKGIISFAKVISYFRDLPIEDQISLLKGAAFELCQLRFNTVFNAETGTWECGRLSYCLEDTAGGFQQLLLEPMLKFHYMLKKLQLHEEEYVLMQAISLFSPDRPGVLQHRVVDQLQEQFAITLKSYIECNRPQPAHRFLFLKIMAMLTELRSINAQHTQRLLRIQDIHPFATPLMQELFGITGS

Regarding `CN(C)S(=O)(=O)c1ccc2c(c1)/C(=C/c1cc3c([nH]1)CCCC3)C(=O)N2`, the Z-AUC was 1.05 (inactive) in assay [1], 0.668 in assay [1] (setting [6]) and 0.277 in [1] (measured here: PEO4 Z-AUC).

In the case of `CC(O)C(O)[C@H]1CNc2nc(N)[nH]c(=O)c2N1` (some centres not stated), the molecule was classed as inactive (in assay [2]; in the assay with AA1029; in the assay with AS120; in the assay on ATS95; in the assay with C2A; with CP185). Also, the call in the assay with CP194, in the assay on CP201, with CP211 and in the assay on CP215 was inactive. The Potency entry with 3D7, with ATS189, in the assay with CP191, in the assay on CP192 and in the assay with CP203 was “inactive” in each case.

For the molecule `O=C(O)/C=C/c1ccc(O)c(O)c1`, the outcome in assay [3] and in assay [4] was inactive.

On to `CCCCCCCCCCCCCCCCCCOC[C@H](COP(=O)([O-])OCC[N+](C)(C)C)OC`, for which the result (in assay [2]; in the assay with AA1029; in the assay with AS120; with ATS95; with C2A; with CP185) was inactive. Further, the result in the assay on CP194, in the assay with CP201, in the assay on CP211 and in the assay on CP215 was inactive. The Potency entry in the assay on 3D7, in the assay on 7G8, with ATS189, with CP191, with CP192 and in the assay with CP203 was “inactive” each time.

On to `C=C1C[C@@]23CC[C@H]4[C@@](C)(CCC[C@@]4(C)C(=O)OC4OC(CO)C(O)C(O)C4O)[C@@H]2CC[C@]1(OC1OC(CO)C(O)C(O)C1OC1OC(CO)C(O)C(O)C1O)C3` (some centres not stated), for which the molecule was called inactive in assay [5], in [3] and in assay [4].

With `CN1C2CCC1CC(OC(c1ccccc1)c1ccccc1)C2` (configuration not stated), the outcome (in assay [2]; in the assay with AS120; in the assay with C2A; in the assay with CP211) was inactive. In addition, the Potency result with 3D7, with CP192 and with CP203 was “inactive” in each case. Further, the Potency in the assay with 7G8 was 4.47 µM (active).

Regarding `O=C1Nc2ccc(I)cc2/C1=C/c1cc(Br)c(O)c(Br)c1`, the Z-AUC in assay [1] was 1.3 (inactive); in assay [1] (setting [6]) it was 0.638; in assay [1] (measured here: PEO4 Z-AUC) it was 0.686.

In the case of `CCCc1c(OCCCOc2ccc(OCC(=O)O)cc2)ccc(C(C)=O)c1O`, the Z-AUC was 1.58 (inactive) in [1], 1.27 in assay [1] (setting [6]) and 1.18 in [1] (measured here: PEO4 Z-AUC).

For the molecule `c1ccc(C2CN3CCSC3=N2)cc1` (configuration not stated), the Potency in the assay with 3D7 was 11.2 µM (active); in the assay with 7G8, 0.794 µM (active); with ATS189 it was 5.01 µM (active); in the assay on CP191 it was 7.94 µM (active); in the assay on CP192, 19 µM (active); in the assay with CP203, 16.9 µM (active). In the assay with CP201, the molecule was classed as inactive.

Consider `CC1=C(/C=C/C(C)=C/C=C/C(C)=C\C(=O)O)C(C)(C)CCC1`, for which the Z-AUC in assay [1] is -0.242 (inactive); in [1] (setting [6]), 0.115; in assay [1] (measured here: PEO4 Z-AUC) it was 0.0344.

Take `CC(C)NC[C@H](O)COc1ccc(CC(N)=O)cc1`: the call (in [2]; in the assay on AA1029; in the assay on AS120; in the assay with ATS95; in the assay on C2A; in the assay on CP185) was inactive. The molecule was called inactive with CP194, in the assay on CP201, with CP211 and with CP215. The Potency result with 3D7, in the assay on 7G8, in the assay with ATS189, with CP191, in the assay with CP192 and in the assay on CP203 was “inactive” each time.

As for `CCCCCCCCCCCCCCC[C@H](O)[C@H](N)CO`, the outcome (in assay [2]; with AA1029; with AS120; in the assay on ATS95; in the assay with C2A; in the assay on CP185) was inactive. The outcome with CP194, with CP201, in the assay on CP211 and with CP215 was inactive. Also, the Potency entry in the assay with 3D7, with ATS189, with CP191, with CP192 and in the assay with CP203 was “inactive” each time.

Take `COc1cc(/C=C(\C#N)C(=O)Nc2nnc(C(F)(F)F)s2)ccc1OCc1ccc(C(F)(F)F)cc1C(F)(F)F`: the results for the Z-AUC in assay [1], in [1] (setting [6]) and in assay [1] (measured here: PEO4 Z-AUC) were 0.582 (inactive), 0.483 and 0.578, respectively.
